Reference: PubChem BioAssay (Tox21)
Results filed as inconclusive are left out. A number with no mark means an inactive call. Calls of active or inactive are those of the source. Calls come from the whole dose curve.

Test: qHTS assay to identify small molecule agonists of the AP-1 signaling pathway (AID 1159526)
Conditions: ME-180 (cervical carcinoma) AP-1-bla reporter, beta-lactamase FRET ratio, 5 h; series mostly up to 76.8 µM
% is set by controls: 0 for no effect and ±100 for the full control effect.

Row | Structure (SMILES) | outcome | activation
1 | CCC(C)(C)C1CCC(O)CC1 (stereo not drawn) | inactive | –
2 | CC(CCc1ccc2c(c1)OCO2)NN (stereo not drawn) | inactive | –
3 | C1COCO1 | inactive | –
4 | CCCCCCCCCCCC(=O)[O][Sn]([CH2]CCC)([CH2]CCC)[O]C(=O)CCCCCCCCCCC | inactive | –
5 | CC(CCO)CCc1ccccc1 (stereo not drawn) | inactive | –
6 | CC1=NN(c2ccc(C(=O)O)cc2)C(=O)C1 | inactive | –
7 | C=CC(=O)NCOCC(C)C | inactive | –
8 | NC(=O)Nc1ccc(Cl)c(Cl)c1 | inactive | –
9 | CO[C@H]1O[C@H](CO)[C@@H](O)[C@H](O)[C@H]1O | inactive | –
10 | Brc1cc(-c2ccc(Br)c(Br)c2Br)cc(Br)c1Br | inactive | –
11 | O=Cc1c(Cl)cccc1Cl | inactive | –
12 | CCCCCCCCSCCO | inactive | –
13 | CCC(=O)OC/C=C/c1ccccc1 | inactive | –
14 | C[Si]1(C)O[Si](C)(C)O[Si](C)(C)O1 | inactive | –
15 | Cc1oncc1C(=O)Nc1ccc(C(F)(F)F)cc1 | inactive | –
16 | Nc1c(I)cc(I)c(C(=O)N(CCC(=O)O)c2ccccc2)c1I | inactive | –
17 | CCCCCCCCCCCCCCCCBr | – | -6.6% [at 15.8 µM]

Row | Structure (SMILES) | outcome | activation
18 | CC(C)(C)C(=O)O | inactive | –
19 | CC1=CC(=O)CC(C)(C)C1(O)/C=C/C(C)=C\C(=O)O (stereo not drawn) | inactive | –
20 | C=CCCCCCCCCCCCCCCCC | – | -4.53% [at 6.97 µM]
21 | CC(=O)OCC(=O)[C@@]12OC(C)(C)O[C@@H]1C[C@H]1[C@@H]3C[C@H](F)C4=CC(=O)C=C[C@]4(C)[C@@]3(F)[C@@H](O)C[C@@]12C | inactive | –
22 | O=C(CCCCCCC(=O)Nc1ccccc1)NO | inactive | –
23 | Cc1nc2ccccc2s1 | inactive | –
24 | c1ccc(COCc2ccccc2)cc1 | inactive | –
25 | O=C(CCCCCCCCC#CI)Oc1ccccc1 | inactive | –
26 | O=C1OCCN1/N=C/c1ccc([N+](=O)[O-])o1 | inactive | –
27 | CCOC(=O)N1CCC(n2c(=O)[nH]c3cc(Cl)ccc32)CC1 | inactive | –
28 | COc1cc2[nH]c(=O)[nH]c(=O)c2cc1OC | inactive | –
29 | OC(CCCN1CCCCC1)(c1ccccc1)c1ccccc1 | inactive | –
30 | Cc1cc(O)c2c(O)c3c(O)cccc3cc2c1 | inactive | –
31 | COc1cc2c(N3CCN(C(=O)Nc4ccc(OC(C)C)cc4)CC3)ncnc2cc1OCCCN1CCCCC1 | inactive | –
32 | O=C(/C=C/c1ccccc1)OCCCc1ccccc1 | inactive | –
33 | OC/C(Br)=C(\Br)CO | inactive | –
